Screens from PubChem.
Marburg entry inh – qHTS for inhibitors of binding or entry into cells for Marburg Virus; Marburg virus pseudotyped entry inhibition, cell reporter; Potency, µM (top dose mostly 37.8 µM), for the others: top-dose activity change, negative = inhibition, usual class: inhibitors; 1.8% of 300,000 active; calls by dose curve; tested in HEK293 cells; also: potency is read from the fitted curve at half-maximal effect; % is scaled to controls: 0 for no effect and ±100 for the full control effect
HCV inhibitor – qHTS Assay for Inhibitors of Hepatitis C Virus (HCV). 3.4% of 340,000 active. Huh7.5.1 HCVcc-Cre infection, luciferase reporter, 44 h. Potency, µM (doses to about 41.8 µM), for inactives: at the highest dose activity change, negative = inhibition, actives largely listed as inhibitors. AID 651820, 2012; active = well fitted inhibition curve with a large enough effect; inconclusive = small, poorly fitted or top-dose-only effect, or another doubt; inactive = no such curve, though single readings can be large or run the other way; also: potency is read from the fitted curve at half-maximal effect; % is scaled to controls: 0 for no effect and ±100 for the full control effect
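Cells (1,000/well) were plated 4 h before compound, then infected with HCVcc-Cre virus (~0.5 moi). After 44 h further culture, infection was read as luciferase luminescence following a 15 min substrate incubation at room temperature.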
Lassa entry inh – qHTS for Inhibitors of binding or entry into cells for Lassa Virus; Lassa virus pseudotype entry inhibition, cell reporter; Potency, µM (series often up to 37.9 µM), for the others: at the top dose activity change, negative = inhibition, actives largely listed as inhibitors; 1.2% of 300,000 active; AID 540256, 2011; calls by dose curve; tested in HEK293 cells; also: potency is read from the fitted curve at half-maximal effect; % is scaled to controls: 0 for no effect and ±100 for the full control effect; nearly all actives have a fitted effect of over 50% in size
FMDV inh – High Throughput Screening for Foot and Mouth Disease Virus Antivirals. FMDV antiviral cell-based qHTS. 1.2% of 410,000 active. Potency, µM (top dose mostly 57.9 µM), without a hit: at the highest dose activity change, negative = inhibition, actives largely listed as inhibitors. AID 1159524, 2015; calls by dose curve; tested in HEK293T cells; also: read-out not given here; potency is read from the fitted curve at half-maximal effect; % is scaled to controls: 0 for no effect and ±100 for the full control effect; nearly all actives have a fitted effect of over 45% in size
HCMV inh – qHTS Assay for inhibitors of the human cytomegalovirus (HCMV); HFF cells, HCMV-luciferase reporter, 72 h; active compounds read low; activity change, negative = inhibition, % at 57.5 µM; 4.5% of 410,000 active; in the data active = activity change below about -60%; inconclusive = no clear call, values can overlap the other calls; inactive = above about -39%; also: % is scaled to controls: 0 for no effect and ±100 for the full control effect
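Two compound doses tested in HFFs infected with HCMV-luciferase, MOI 1 PFU/cell, 72 h at 37C. Lysate luminescence read with OneGlo; data normalized against buffer-only and 10uM Salinomycin inhibitor controls.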
SARS PLpro yeast – qHTS of Yeast-based Assay for SARS-CoV PLP | AID 485353, 2010 | Potency, µM (highest dose often 32.9 µM), inactives show at the top dose activity, positive = growth rescue, hits mostly activators | 0.19% of 330,000 active | S. cerevisiae expressing SARS-CoV PLpro, growth rescue; calls by dose curve; also: potency is read from the fitted curve at half-maximal effect; 0% is about no effect; nearly all actives have a fitted effect of over 55% in size
* marks the source's active call; other numbers are inactive results; ? = inconclusive; / = not tested or not shown; [ ] = remark or other dose. In the library only some 8% were active in any assay of this set; here they are far more common.

SMILES	Marburg entry inh	HCV inhibitor	Lassa entry inh	FMDV inh	HCMV inh	SARS PLpro yeast
CN(C)CCOc1ccc(C(C)(C)c2ccccc2)cc1	?	8%	-13%	-2%	-26	0%
CCn1ncc(/C=N\NC(=O)c2ccc3c(c2)c(C)c(C)n3Cc2ccccc2)c1C	?	-28%	-34%	?	-26	-1%
Cc1cc(C)nc(NC(=O)c2cccs2)n1	/	9%	/	3%	10	0%
COc1cccc(C(c2c(NC(=O)c3ccccc3)sc(C)c2C)N2CCN(C)CC2)c1 (stereo not given)	20µM*	4%	?	-23%	-36	4%
O=C(COC(=O)c1ccccc1C(=O)c1ccc(Cl)c([N+](=O)[O-])c1)NC1CC1	?	11µM*	?	20µM*	-99*	6%
COc1ccc(Cc2nc3ccc(C(=O)NCCCN4CCN(C)CC4)cc3o2)cc1	/	/	?	?	34	/
CCOC(=O)c1ccc(NC(=O)COc2ccccc2CNC2CCCC2)cc1	8.9µM*	-30%	?	-21%	-28	0%
COc1cc(C(=O)Nc2ccc3c(c2)CCN3C(C)=O)cc(OC)c1OC	?	-29%	?	10%	-74*	1%
COc1ccc(-n2nnnc2SCC(=O)N2CCOCC2)cc1	/	7%	/	28%	79	-3%
CCOC(=O)c1c(-c2ccc(C)cc2C)csc1NC(=O)c1ccccc1Cl	/	/	2%[46.1 µM]	-16%	-5	/
CCOc1ccc(NC(=O)CSc2nc3nc4c(cc3c(=O)n2CC)COC(C)(C)C4)cc1	-6%[46.1 µM]	3.2µM*	-16%[46.1 µM]	-15%	-27	1%
CCOC(=O)c1cccc(NC(=O)CSc2nc3cccnc3n2C)c1	?	?	?	18µM*	?	-4%
COc1ccc(OC)c(C(=O)c2ccc(C(=O)Nc3ccc4ccccc4c3)cc2)c1	?	?	10µM*	-12%	?	-2%
COc1ccc(-c2cc(C(=O)Oc3ccc(Br)cc3)c3ccccc3n2)cc1	7%[46.1 µM]	/	-3%[46.1 µM]	-2%	19	/
COc1ccc(S(=O)(=O)N(CC(=O)Nc2ccc(S(=O)(=O)N3CCOCC3)cc2)c2ccccc2)cc1	?	5.6µM*	?	-24%	-85*	19%
O=c1c2c(nc3c(-c4cccc(Br)c4)c[nH]n13)CCCC2	6%	6.3µM*	2%	-7%	-102*	7%
COc1ccc(CNC(=O)c2cnc(N3CCCC3)nc2C)cc1	/	/	17%[46.1 µM]	2%	-11	/
CSCCC(NC(=O)c1ccccc1)C(=O)NNC(=O)c1ccccc1 (stereo not given)	/	3%	/	2%	-62*	0%
O=C(N/N=C1\CC2CC=CC12)c1ccc(O)cc1 (stereo not given)	1%[46.1 µM]	1%	?	-8%	-28	2%
COc1ccc(NC(=O)CC2SC(=O)NC2=O)cc1 (stereo not given)	19%[46.1 µM]	3%	2%	-9%	-67*	-1%
Cc1nc(S[C@@H]2C=CS(=O)(=O)C2)n[nH]1	0%	/	/	/	/	/
Cc1cc(C)cc(NC(=O)C2CCCN(c3cnccn3)C2)c1 (stereo not given)	1%[46.1 µM]	/	10%[46.1 µM]	-13%	55	/
CN1C(=O)/C(=C/c2ccccc2Cl)Sc2ccc(C(=O)NCc3cccnc3)cc21	?	-39%	?	40µM*	-17	0%
CCN(CC)CCC(=O)N1c2ccccc2Sc2ccc(Cl)cc21	/	?	/	-20%	?	/
Cn1c(=O)c2c(nc(SCC(=O)Nc3ccccc3F)n2Cc2ccccc2F)n(C)c1=O	7%[46.1 µM]	/	9%[46.1 µM]	0%	11	/
CCC(=O)NCc1c(Cl)cccc1-n1cccc1	-5%	26%	1%	-11%	24	3%
Cc1cccc2c1c1ccc3c(c1n2C)C(=O)C=CC3=O	/	-18%	/	14µM*	3	1%
